Measured values: ChEMBL document CHEMBL4513216, “Probing the Open Global Health Chemical Diversity Library for Multistage-Active Starting Points for Next-Generation Antimalarials” (ACS Infect Dis, 2020)
In all, about 69,000 compounds went through this assay and about 8,600 (12%) showed an effect of 50% or more. This is one part of a sample in which strong results are shown more often than they occur.

test system: Plasmodium berghei; test: Screen against P. berghei liver stage (PbLuc), transformed with Luciferase, at 10uM; type: functional, HepG2; conditions: tested at 10 uM

Compound | INHIBITION [%]
N#Cc1csc(CNCCOc2ccc(Cl)cn2)c1 | 4.35
COCCN1CCC(NCc2cc(F)ccc2F)C1 (configuration not stated) | -14
CN1CCN(C(=O)NC2CC2)Cc2cccnc21 | 0.547
CN(C)c1ncccc1CNC(=O)N1CCCC1c1cccs1 (configuration not stated) | 4.71
CCc1cnc(CN(C)C2CCN(CC3CCOCC3)C2)o1 (configuration not stated) | 5.85
O=C1CN(Cc2occc2C(=O)NCCc2ccc(F)cc2)CCN1 | 8.41
CN(Cc1nnc2n1CCC2)C(=O)c1ccc2c(c1)OCO2 | 16.8
CC1(C)CN(Cc2ccncc2)CCS1(=O)=O | 21.9
Cc1nc(C2CCCN(C(=O)COCCc3ccccc3)C2)no1 (configuration not stated) | 11.2
c1ccc(OC[C@]23COC[C@H]2CN(C2CCOCC2)C3)nc1 | -4.32
O=C(c1ccco1)N1CCCC(c2cc(C(F)(F)F)n3ncnc3n2)C1 (configuration not stated) | 60.4
CC(=O)N1CCN(C(=O)c2csc(-c3ccc(C)cc3C)n2)CC1 | 17
COc1ccc(C(=O)N2Cc3c(Cn4ccnc4)nn(C)c3C2)cc1 | 32.4
O=C(O)c1cc(S(=O)(=O)Nc2ccccc2)cc2c1OCCO2 | 31.8
Cc1nccn1C1CCCN(C(=O)COCC2CC2)C1 (configuration not stated) | 22.9
COc1cc2cc(C(=O)NCCC(=O)O)n(C)c2c(OC)c1OC | 11
O=C(c1ncc(F)cc1F)N1CCC(c2ncc[nH]2)CC1 | 29.4
Cc1cc(-c2cnc(NCc3ccc4c(c3)OCO4)nc2C(C)C)on1 | 90.5
CN(C)c1ncc(C2Nc3ccccc3C3=NCCCN32)cn1 (configuration not stated) | 9.93
Cc1cccc(CN2C[C@@H]3CN(C(=O)C4CCOC4)C[C@@H]3C2=O)c1 (some centres not stated) | 53
CC(C)N(CC(N)=O)Cc1cccc(Br)c1 | 16.6
CS(=O)(=O)c1cccc(C(N)c2ccc(Cl)cc2)c1 (configuration not stated) | -53.2
CN1CCCN(C(=O)c2cccn2-c2ccc3c(c2)OCCO3)CC1 | 6.99
Cc1cnc(N(C)Cc2cnc3ccccc3n2)nc1N(C)C | 46.4

Compound | INHIBITION [%]
Cc1nc(CCNC(=O)N2CCC(Cc3cnn(C)c3)C2)cs1 (configuration not stated) | -4.74
CSCCC(NC(=O)c1ccccc1)C(=O)N(C)Cc1ccsc1 (configuration not stated) | 16.1
CN(C)CC(=O)N1Cc2nc(C(=O)N3CCCN(C)CC3)oc2C1 | -2.26
CC(C)=CCN1C[C@@H]2CC[C@H]1CN(CCC(=O)NCc1ccco1)C2 | 29.7
CCc1cnc(N2CC[C@H]3[C@@H]2CCC(=O)N3c2ccccc2)nc1 | 33.5
O=C1NCC2(CCN(C(=O)c3ccc4c(c3)CCCO4)CC2)O1 | 70.4
CCn1ccnc1CN1CCCC(CO)(CCCc2ccccc2)C1 (configuration not stated) | 3.68
Cc1nc(C)n(CC2CCCN2CC(=O)Nc2ccncc2)n1 (configuration not stated) | 25.4
Cc1nn(CN(CC2CCOC2)C2CC2)c(=O)c2ccccc12 (configuration not stated) | 8.86
CCn1c(CN2CCC(O)(c3ccc4c(c3)OCO4)CC2)cnc1SC | 34.15
CNC(=O)[C@@H]1C[C@H]2CN(Cc3ccco3)C[C@H]2N1C | -5.1
CCOC(=O)CCNC(=O)N1CCOC(Cc2cccc(OC)c2)C1 (configuration not stated) | 53.7
Cc1ccc(C)c(NS(=O)(=O)c2cc3c(c(C(=O)O)c2)OCCO3)c1 | 38.8
CCN(Cc1noc(CC(C)C)n1)Cc1cc2ccc(F)cc2[nH]c1=O | -7.65
Cc1cc(C(=O)N2CCC(CCC(=O)NCCN(C)C)CC2)ccc1O | -21.9
Cc1csc(C2(NCC(O)COC(C)C)CCCC2)n1 (configuration not stated) | 9.41
Cc1ccc(-c2nc(CN3CCN(C(=O)C4CC4)CC3)cs2)o1 | -34
CNS(=O)(=O)c1ccc(CN2CCCC2c2ccc(F)cc2)cc1 (configuration not stated) | 51.3
CCOc1ccc(CN2CCN(C(=O)c3cc(C4CC4)[nH]n3)CC2)cc1 | 48.1
O=C(NCCc1ccc(F)cc1)NCC(O)c1cccc(F)c1 (configuration not stated) | 18.2
CC(C)(C)OC(=O)N1CCCN1C(=O)c1cccc2cc[nH]c12 | 56.5
O=C(CCc1ccsc1)N1CCC(N2CCNC2=O)CC1 | 19.5
Cc1noc(C)c1CCC(=O)N1CCOCC1CC(=O)N1CCCC1 (configuration not stated) | -14.1
CCC(C)C(=O)NCc1cccc(OCCN(C)C2CCOCC2)c1 (configuration not stated) | 39.5

Compound | INHIBITION [%]
Cc1ccc2nc(C(=O)N3C[C@@H](C(=O)O)[C@H](c4ccccc4)C3)cn2c1 | -46
COCCN(Cc1ccc(F)cc1Cl)C(=O)c1cnn(C)c1C | 80.2
COc1cccc(OC2CN(C(=O)c3sccc3C)C2)c1 | -17.6
Cc1nc2cc(C3CCN(Cc4cccc(F)c4F)C3)nn2c(O)c1C.O=C(O)CC(O)(CC(=O)O)C(=O)O (configuration not stated) | 90.4
COc1ncccc1N(C)C(=O)Cn1cc(-c2ccccc2)nn1 | 4.34
Cc1ccccc1-c1noc(CN2CCc3cncnc3C2)n1 | 8.195
COc1nccc(C(F)(F)F)c1C(=O)O | 4.12
O=C(c1cnc2n1CCN(Cc1ccccc1)C2)N1CCCC1 | 17.1
COCCCN1C(=O)CC[C@H]2CN(Cc3ccc4occc4c3)CC[C@H]21 | 16.1
CCS(=O)(=O)N1Cc2c(Cn3cccc3)nn(C(C)C)c2C1 | 12.1
CC(C)COCC1CN(Cc2ccsc2)Cc2ncn(C)c21 (configuration not stated) | 16.4
COCCNCc1cc2cc(C)cc(C)c2[nH]c1=O | 14.6
Cc1cc(NC(=O)CN(CC(C)O)c2ccccc2)on1 (configuration not stated) | 51.3
O=C(c1sccc1C1CC1)N1CCN(c2cnccn2)CC1 | 44
COCCn1ccnc1C1CCN(C(=O)CSc2nnc(C)o2)CC1 | 7.24
CNc1cncc(C2CCCN2S(=O)(=O)c2cccc(F)c2)n1 (configuration not stated) | 14.7
CCCN1CCN(C(=O)c2cccnc2)CC1 | 64.7
OC(COCc1ccccc1)CSc1nnc2ccccn12 (configuration not stated) | 42.6
COCC(=O)N1CCC2(CC1)CN(c1cncnc1)C(=O)CO2 | 24.1
NC(=O)C1=NC2=NS(=O)(=O)c3ccccc3N2N1Cc1ccc(Br)cc1 | 1.96
Cc1ccc(C(=O)N2CCC3(CC2)COC(COc2ccccn2)C3)o1 (configuration not stated) | -9.1
O=C1CC2(CCN(c3nncs3)C2)CN1c1cncnc1 (configuration not stated) | 15.4
Cc1nc(CN2CCN(C(=O)CCc3cccc(Cl)c3)CC2)no1 | 75.2
CN1CCN(C=C2N=C(c3cc(-c4ccc(F)cc4)n[nH]3)ON2)CC1 | 50.5
